This is part of a sample that, as a whole, favours compounds with a hit. Of some 83,000 tested, about 20% had one in any assay.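 A percent growth of 40 corresponds to 60% growth inhibition; 0 means no net growth; -100 means all cells died. Active threshold: below 10.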 A number with no mark means an inactive call. Calls of active or inactive are those of the source.
tested on: MALME-3M melanoma; assay: NCI-60 one-dose screen, 48 h (100 = growth as untreated, 0 = no growth, -100 = all killed); conditions: 10 µM unless noted

Compound | growth
Nc1ccc(S(=O)(=O)O)c2ccc(N=Nc3ccc(N=Nc4ccc(S(=O)(=O)O)cc4)c4ccccc34)c(O)c12 | 97.6%
CSc1ccc(-c2n[nH]nc2-c2cc3ccccc3s2)cc1 | 69.4%
COc1ccc(C(=O)COc2ccc(/C=C3\COc4ccc(OC)cc4C3=O)cc2)cc1 | 90.2%
COc1cc(C=Nc2oc(-c3ccccc3)c(-c3ccccc3)c2C#N)cc(CN2CCCCC2)c1O | 110%
O=C1CC[C@H](c2ccc(O)c3c2C(=O)[C@@H]2O[C@@H]2C3=O)c2cccc(O)c21 | 86.5%
C#CC(F)(F)[C@]1(O)CC[C@H]2[C@@H]3CCC4=CC(=O)CCC4=C3[C@@H](c3ccc(C(C)=O)cc3)C[C@@]21C | -63.4% (active)
O=C(Cc1ccccc1Nc1c(Cl)cccc1Cl)NN1C(=O)/C(=C/c2ccc(Br)cc2)SC1=S | 100%
Cc1nn(-c2cc(=O)[nH]c3ccccc23)c(N)c1C#N | 108%
CCn1c(Cc2ccccc2Nc2c(Cl)cccc2Cl)nnc1SCC(=O)NN1C(=O)/C(=C/c2cc(OC)c(O)c(OC)c2)SC1=S | 40.4%
Cc1cc(C)nc(SC2=C(Nc3cc(Cl)ccc3O)C(=O)N(Cc3ccccc3)C2=O)n1 | -56.7% [30 µM] (active)
CCN(CC)c1ccc(/C=N\NC(=O)/C=C/C=C/c2ccc3c(c2)OCO3)c(O)c1 | 56.5%
N#Cc1cnn(-c2nc3c(Cl)cccc3s2)c1N | 85.9%
COc1ccc(S(=O)(=O)N2CC3(COC3)C2)cc1NC(=O)c1[nH]c(C)c2c1CCCCC2=O | 61.1%
Cn1cc(C(=O)c2nc(-c3c[nH]c4ccc(F)cc34)no2)c2cc(F)ccc21 | 87.3%
O=C1C=C(OCC=C(Cl)Cl)C(=O)c2ccccc21 | 80.9%
Cc1cc(C)nc(SC2=C(Nc3cccc(Cl)c3)C(=O)N(Cc3ccccc3)C2=O)n1 | 91.9% [30 µM]
O=c1cc(CSc2nnc(-c3ccc(F)cc3)o2)c2ccc3ccccc3c2o1 | 107%
CCCn1c(=O)[nH]c(N)c([C@H]2c3ccccc3Oc3[nH]c(=O)n(CCC)c(=O)c32)c1=O | 78.4%
O=C(CCN1C(=O)/C(=C/c2ccc(Cl)cc2)SC1=S)NCCCN1CCOCC1 | 100%
Cc1nc2ccccc2n1C(=O)C[C@@H]1NC(=S)NC1=O | 83.8%

Compound | growth
O=C(N=Nc1c(O)[nH]c2ccc(Br)cc12)c1cc(-c2ccccc2)on1 | 89.5%
C=C(C)C(=O)Nc1ccc(NC(C)C)cc1 | 220%
CC(O)CN1CC(O)=C(c2nc3ccccc3s2)C1=N (centres undefined) | 97.6%
O=c1c2c3c(sc2nc(N/N=C/c2cn(-c4ccccc4)nc2-c2ccc(Cl)cc2)n1Cc1ccccc1)CCCC3 | 115%
COc1cccc(-c2nn(C(C)(C)C)cc2-c2ccnc(NCCCNS(=O)(=O)c3ccc(C)cc3)c2)c1 | 101%
CSc1nc(Nc2cccc(NC(=O)CCl)c2)c(C#N)c(-c2cccc([N+](=O)[O-])c2)n1 | 37.3%
CSc1nc(Nc2cccc(NC(=O)/C(C#N)=C/c3c(Cl)cccc3Cl)c2)c(C#N)c(-c2cccc([N+](=O)[O-])c2)n1 | 96.5%
COc1ccc(-c2nc3ccc(-c4nc5ccc(N6CCN(c7ccccc7)CC6)cc5[nH]4)cc3[nH]2)cc1OC | -63.8% (active)
COc1ccc(CCNc2nc3c(c(=O)n(Cc4ccc(Br)cc4)c(=O)n3C)n2C)cc1OC | 87.2%
C=CCSSc1ncnc2c1ncn2C1OC(CO)C(O)C1O (centres undefined) | 48.3%
Cc1ccc(NC(=O)C2CCC(CN3CCN(C)CC3)CC2)cc1Nc1nccc(-c2cccnc2)n1 (centres undefined) | 104%
COc1cc(/C=C/c2cc(O)c3cc(C(C)=O)c(=O)oc3c2)cc2c1O[C@]1(C)CC[C@@H](O)C(C)(C)[C@H]1C2 | 25.4%
C=CC(=O)Nc1cccc(Nc2nc(SC)nc(-c3cccc([N+](=O)[O-])c3)c2C#N)c1 | 14.9%
N#C/C(=C\c1ccc(-c2cc(C(F)(F)F)ccc2Cl)o1)c1nc(-c2ccco2)cs1 | 106%
COCCNc1ccc2c3c(cccc13)C(=O)N(CCN(C)C)C2=O | 22.2%
C=CC(=O)Nc1cccc(-c2nc(SC)nc(NCc3ccccc3)c2C#N)c1 | 66.4%
COC(=O)c1cccc(NC(=O)c2ccc(-c3cccc(N)c3)o2)c1 | 91.1%
N#Cc1c(-c2ccc(Cl)cc2)nc(N=Nc2c(O)[nH]c3ccc(Cl)cc23)nc1N1CCOCC1 | 88.8%
N#CN1CCC[C@H]1C(=O)N1CCc2c(-c3[nH]nc4ncccc34)cccc21 | 24%

— PubChem BioAssay (NCI)
